Assay results: PubChem BioAssay (Tox21)
Where “and” joins values, the source holds several entries; their conditions need not be identical. Equal entries are not always repeated. Records with an inconclusive call do not appear. Where a call stands in place of a potency, no number is given. A structure can be active in one record and inactive in another. Calls of active or inactive are those of the source. Unless noted, the call rests on the fitted dose curve; in most records, active means well fitted curve in the direction sought with a large enough effect in the repeat runs; inconclusive means weak or mixed curves; inactive means no such curve, though single readings can be large; an effect the other way counts as inactive or inconclusive.

Assays:
[1] = qHTS assay to identify small molecule agonists of the RXR signaling pathway - cell viability counter screen (AID 1159529); further: nearly all actives have a fitted effect of over 50% in size; further: potency means the concentration at half of the fitted maximal effect
Outline: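 CellTiter-Glo luminescence gave viability in the wells also read for beta-lactamase. Cells (RXR-alpha-UAS-bla HEK 293T, 2% charcoal-stripped FBS medium) had 5 hr plating, then 16 hr compound exposure at 37 C; tetraoctyl ammonium bromide served as positive control.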

[2] = qHTS assay to identify small molecule antagonists of the retinoid acid receptor (RAR) signaling pathway - cell viability counter screen (AID 1159551); further: nearly all actives have a fitted effect of over 35% in size; further: potency means the concentration at half of the fitted maximal effect
Outline: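 ATP-based viability, C3RL4 cells, 6 h at 37 C with 1 uM final retinol co-added after compound; luminescence read 30 min post CellTiter-Glo, RT.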

[3] = qHTS assay to identify small molecule antagonists of the retinoic acid receptor (RAR) signaling pathway (AID 1159552; further: nearly all actives have a fitted effect of over 50% in size; further: potency means the concentration at half of the fitted maximal effect)
Outline: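 Luminescent RARE reporter read-out in C3RL4 cells: 6 hr co-treatment at 37 C of test compounds with retinol at 1 uM final. Cells plated overnight beforehand; luciferase reagent incubated 30 min at room temperature before reading.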

[4] = qHTS assay to identify small molecule agonists of the retinoic acid receptor (RAR) signaling pathway (AID 1159553); settings: C3RL4 RARE luciferase reporter, agonist, 6 h; activation: at 73.3 µM (top of the series) unless noted; further: potency means the concentration at half of the fitted maximal effect
Outline: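 Quantitative high-throughput format: the Tox21 10K library was tested on C3RL4 RARE-luciferase cells for 6 hr at 37 C and 5% CO2, with luminescence measured after a 30 min room-temperature reagent step.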

[5] = qHTS assay to identify small molecule antagonists of the estrogen related receptor (ERR) signaling pathway from Tox21 library - cell viability counter screen (AID 1224834); further: nearly all actives have a fitted effect of over 30% in size; further: potency means the concentration at half of the fitted maximal effect
Outline: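 Compounds in DMSO were pinned onto ERR cells that had been incubated for 6 h, and the plates were held at 37 C for 17.5 h. CellTiter-Fluor reagent was then added and fluorescence was measured after 30 min.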

[6] = biological target: Luciferin 4-monooxygenase (Photinus pyralis) (UniProt P08659); assay: qHTS assay to identify small molecule inhibitors of firefly luciferase (AID 1224835); further: nearly all actives have a fitted effect of over 25% in size; further: potency means the concentration at half of the fitted maximal effect
Outline: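 Biochemical qHTS: compounds run as interplate titrations against purified firefly enzyme, with D-luciferin and ATP each at its KM concentration. Light output recorded by CCD imaging.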

[7] = qHTS assay to identify small molecule agonists of the constitutive androstane receptor (CAR) signaling pathway - cell viability counter screen (AID 1224836); further: nearly all actives have a fitted effect of over 45% in size; further: potency means the concentration at half of the fitted maximal effect
Outline: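 Cell viability multiplexed with the CAR agonist screen: CellTiter-Fluor fluorescence after 23 hr at 37 C. HepG2-CYP2B6-hCAR cells got compounds at 15 concentrations with PK11195 at 0.75 uM final.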

[8] = qHTS assay to identify small molecule antagonists of the constitutive androstane receptor (CAR) signaling pathway - cell viability counter screen (AID 1224837); further: nearly all actives have a fitted effect of over 45% in size; further: potency means the concentration at half of the fitted maximal effect
Outline: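 Cells are seeded, rested 4 hr at 37 C/5% CO2, dosed with compound (15-point series) and 50 nM CITCO, incubated a further 23 hr, and then CellTiter-Fluor reagent is added before fluorescence is read. The line is HepG2 with stable hCAR and CYP2B6-2.2kb.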

[9] = biological target: Nuclear receptor subfamily 1 group I member 3 (Homo sapiens) (UniProt Q14994); assay: qHTS assay to identify small molecule agonists of the constitutive androstane receptor (CAR) signaling pathway (AID 1224839); further: nearly all actives have a fitted effect of over 15% in size; further: potency means the concentration at half of the fitted maximal effect;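 on activation: HepG2 cells stably carrying human CAR and a CYP2B6 luciferase reporter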
Outline: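 Luminescent ONE-Glo read-out after 24 hr, 37 C exposure of double-stable HepG2-CYP2B6-hCAR reporter cells to a 15-point compound series, in the presence of 0.75 uM PK11195 (final).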

[10] = qHTS assay to identify small molecule antagonists of the estrogen related receptor signaling pathway with the pleiotropic PPARgamma coactivator (PGC) from Tox21 10K library - cell viability counter screen (AID 1224840; active means well fitted cell-killing curve with a large enough effect in the repeat runs, not every such curve was filed as active; further: nearly all actives have a fitted effect of over 40% in size; further: potency means the concentration at half of the fitted maximal effect)
Outline: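 Cell viability is measured by CellTiter-Fluor fluorescence in PGC/ERR cells that receive compounds after a 6-hour attachment period and are then incubated 17.5 hours at 37 C.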

[11] = qHTS assay to identify small molecule antagonists of the estrogen related receptor signaling pathway with the pleiotropic PPARgamma coactivator (PGC) from Tox21 10K library (AID 1224841; call rule not given here; further: actives are mostly falling curves and most rising ones were filed inactive; nearly all actives have a fitted effect of over 50% in size; further: potency means the concentration at half of the fitted maximal effect)
Outline: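 Cells stably carrying the PGC/ERR reporter, seeded at 2,000 per well, received pin-transferred compounds 6 h post-plating. Exposure lasted 18 h at 37 C. Signal: One-Glo luminescence.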

[12] = qHTS assay to identify small molecule agonists of the estrogen related receptor signaling pathway with the pleiotropic PPARgamma coactivator (PGC) from Tox21 10K library (AID 1224842); further: nearly all actives have a fitted effect of over 15% in size
Outline: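 PGC/ERR reporter cell line, 2,000 cells per well, incubated 6 h at 37 C before 23 nL compound in DMSO was added. After 18 h at 37 C, One-Glo luminescence read following 30 min at room temperature.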

[13] = biological target: Thyrotropin receptor (Homo sapiens) (UniProt P16473); assay: qHTS assay to identify small molecule agonists of the thyroid stimulating hormone receptor (TSHR) signaling pathway (AID 1224843; calls by dose curve; further: nearly all actives have a fitted effect of over 45% in size; further: potency means the concentration at half of the fitted maximal effect)
Outline: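 HEK293/TSHR, 800 cells/well; cpd 30 min RT; add cAMP-d2 + anti-cAMP-cryptate, 1 h RT; fluorescence read on plate reader. 15-pt titration, n=3.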

[14] = qHTS assay to identify small molecule antagonists of the estrogen related receptor (ERR) signaling pathway - cell viability counter screen (AID 1224818);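 further: viability measured after 17.5 h of compound exposure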
Outline: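 Quantitative high-throughput viability counter screen in ERR cells. Compounds (DMSO) incubated 17.5 h at 37 C; read-out was CellTiter-Fluor fluorescence.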

[15] = qHTS assay to identify small molecule antagonists of the estrogen related receptor (ERR) signaling pathway (AID 1224819;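 further: luminescence from an ERR-driven luciferase reporter measured with One-Glo reagent; nearly all actives have a fitted effect of over 50% in size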)
Outline: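 ERR reporter cell line (NTP) plated at 2,000 cells/well, settled 6 h at 37C/5% CO2, then exposed to LOPAC compounds for 18 h at 37C. One-Glo luciferase luminescence read after 30 min at room temperature.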

[16] = qHTS assay to identify small molecule agonists of the estrogen related receptor (ERR) signaling pathway (AID 1224820)
Outline: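 Following a 6 h settling period, 2,000 ERR cells per well receive DMSO-dissolved compounds by pin tool and incubate 18 h at 37 C; agonist activity is scored from One-Glo luminescence read 30 min post-addition.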

[17] = test system: estrogen-related receptor alpha (ERRalpha) with PGC-1alpha coactivator, human; assay: qHTS assay to identify small molecule antagonists of the estrogen related receptor signaling pathway with the pleiotropic PPARgamma coactivator (PGC) (AID 1224821; calls by dose curve)
Outline: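 Screening used NTP's PGC/ERR cells, dosed via pin tool with compound in DMSO alongside positive and negative controls. After 18 h at 37 C, One-Glo reagent sat 30 min at room temperature before luminescence detection.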

[18] = qHTS assay to identify small molecule antagonists of the estrogen related receptor signaling pathway with the pleiotropic PPARgamma coactivator (PGC) cell viability counter screen (AID 1224822)
Outline: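 Cytotoxicity in the PGC/ERR cell line is assessed with CellTiter-Fluor, read as fluorescence intensity 30 min after reagent addition, following 17.5 h compound treatment at 37 C.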

[19] = qHTS assay to identify small molecule agonists of the estrogen related receptor signaling pathway with the pleiotropic PPARgamma coactivator (PGC) (AID 1224823)
Outline: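 In this quantitative high-throughput screen, an 18 h, 37 C treatment of PGC/ERR cells with compounds in DMSO preceded a One-Glo luminescence read taken after 30 min at room temperature.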

[20] = biological target: Nuclear receptor subfamily 1 group I member 3 (Homo sapiens) (UniProt Q14994); assay: qHTS assay to identify small molecule antagonists of the constitutive androstane receptor (CAR) signaling pathway (AID 1224838);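 further: HepG2 cells stably expressing hCAR with CYP2B6 luciferase reporter stimulated by CITCO; nearly all actives have a fitted effect of over 40% in size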; further: potency means the concentration at half of the fitted maximal effect
Outline: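 Luminescence from a CYP2B6-2.2kb promoter reporter in hCAR-expressing HepG2 cells reflects CAR signaling. Cells received compounds at 15 concentrations and 50 nM CITCO (final), then incubated 24 h at 37 C/5% CO2.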

Sequence of Luciferin 4-monooxygenase (Photinus pyralis) (P08659 whole entry, looked up): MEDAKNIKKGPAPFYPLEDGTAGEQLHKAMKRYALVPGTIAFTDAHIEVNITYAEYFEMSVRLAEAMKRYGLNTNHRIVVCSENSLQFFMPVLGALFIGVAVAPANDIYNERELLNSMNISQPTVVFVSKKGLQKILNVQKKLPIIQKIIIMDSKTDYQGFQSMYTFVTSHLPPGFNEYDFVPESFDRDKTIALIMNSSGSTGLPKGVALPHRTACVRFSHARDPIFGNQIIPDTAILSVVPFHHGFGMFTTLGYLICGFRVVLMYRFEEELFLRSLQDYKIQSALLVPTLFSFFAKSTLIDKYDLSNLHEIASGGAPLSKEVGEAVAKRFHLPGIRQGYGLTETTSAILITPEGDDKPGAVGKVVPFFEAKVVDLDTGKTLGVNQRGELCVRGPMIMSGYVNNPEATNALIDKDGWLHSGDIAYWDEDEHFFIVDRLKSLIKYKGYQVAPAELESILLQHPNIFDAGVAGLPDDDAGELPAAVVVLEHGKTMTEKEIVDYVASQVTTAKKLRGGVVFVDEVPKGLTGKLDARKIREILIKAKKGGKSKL
Sequence of Nuclear receptor subfamily 1 group I member 3 (Homo sapiens) (Q14994 whole entry, looked up): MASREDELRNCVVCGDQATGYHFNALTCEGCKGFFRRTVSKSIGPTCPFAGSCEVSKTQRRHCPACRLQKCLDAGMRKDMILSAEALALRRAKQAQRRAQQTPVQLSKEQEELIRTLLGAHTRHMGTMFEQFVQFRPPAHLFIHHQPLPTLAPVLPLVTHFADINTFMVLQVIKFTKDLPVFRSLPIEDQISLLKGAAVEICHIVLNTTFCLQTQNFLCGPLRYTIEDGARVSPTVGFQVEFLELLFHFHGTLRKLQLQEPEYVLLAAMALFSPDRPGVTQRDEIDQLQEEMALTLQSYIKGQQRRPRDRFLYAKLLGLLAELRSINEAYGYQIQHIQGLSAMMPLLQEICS
Sequence of Thyrotropin receptor (Homo sapiens) (P16473 whole entry, looked up): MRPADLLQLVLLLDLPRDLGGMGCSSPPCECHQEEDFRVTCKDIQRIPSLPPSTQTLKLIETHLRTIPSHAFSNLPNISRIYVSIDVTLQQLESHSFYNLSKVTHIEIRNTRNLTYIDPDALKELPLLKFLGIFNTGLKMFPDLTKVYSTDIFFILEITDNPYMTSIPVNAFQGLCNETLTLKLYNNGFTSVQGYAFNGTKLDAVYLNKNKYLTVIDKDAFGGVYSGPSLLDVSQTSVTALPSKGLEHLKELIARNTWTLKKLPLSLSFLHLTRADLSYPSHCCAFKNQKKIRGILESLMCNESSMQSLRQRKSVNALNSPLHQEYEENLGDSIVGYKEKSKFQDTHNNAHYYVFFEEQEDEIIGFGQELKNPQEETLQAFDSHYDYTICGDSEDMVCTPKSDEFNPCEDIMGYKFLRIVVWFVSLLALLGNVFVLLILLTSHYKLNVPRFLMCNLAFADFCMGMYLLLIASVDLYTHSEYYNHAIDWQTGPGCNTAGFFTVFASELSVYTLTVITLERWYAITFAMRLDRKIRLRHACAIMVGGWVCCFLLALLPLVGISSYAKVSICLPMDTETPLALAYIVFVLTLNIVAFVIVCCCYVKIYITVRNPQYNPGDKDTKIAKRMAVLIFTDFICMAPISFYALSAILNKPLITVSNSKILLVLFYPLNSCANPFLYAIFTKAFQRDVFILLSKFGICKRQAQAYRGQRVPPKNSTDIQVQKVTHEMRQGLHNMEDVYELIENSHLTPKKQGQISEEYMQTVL

| Structure (SMILES) | Potency [1] | Potency [2] | Potency [3] | Potency [4] | Potency [5] | Potency [6] | Potency [7] | Potency [8] | Potency [9] | Potency [10] | Potency [11] | Potency [12] | Potency [13] | outcome [14] | Potency [15] | outcome [16] | Potency [17] | Potency [18] | outcome [19] | Potency [20] |
| --- | --- | --- | --- | --- | --- | --- | --- | --- | --- | --- | --- | --- | --- | --- | --- | --- | --- | --- | --- | --- |
| Clc1cccc(Cl)c1 | inactive | inactive | inactive | inactive | inactive | inactive | inactive | inactive | inactive | inactive | inactive | inactive | inactive |  |  |  |  |  |  |  |
| CSc1nc(NC(C)C)nc(NC(C)C)n1 | inactive | inactive | inactive | inactive | inactive | inactive | inactive | inactive |  | inactive | inactive | inactive |  |  |  |  |  |  |  |  |
| N#Cc1c(Cl)c(Cl)c(Cl)c(C#N)c1Cl | 6.05 µM (active) and 4.9 µM (active) | 37.8 µM (active) and 38.6 µM (active) | 3 µM (active) and 3.06 µM (active) | 847 nM (active) and 486 nM (active) | 7.55 µM (active) and 21.7 µM (active) | inactive | 26.8 µM (active) and 24.3 µM (active) | 15.1 µM (active) and 9.69 µM (active) | inactive | 4.24 µM (active) and 6.11 µM (active) |  |  | 2.68 µM (active) and 3.86 µM (active) |  |  |  |  |  |  |  |
| CCOP(=S)(OCC)SCn1c(=O)oc2cc(Cl)ccc21 | inactive | inactive | inactive | inactive |  | 38.2 µM (active) | inactive | inactive | 58.4 µM (active) and 24.3 µM (active) | inactive |  |  | inactive |  |  |  |  |  |  |  |
| CCOC(=O)c1ccccc1N | inactive | inactive | inactive | inactive | inactive | inactive | inactive | inactive | inactive | inactive |  |  | inactive |  |  |  |  |  |  |  |
| NC(=O)CN1CCCC1=O | inactive | inactive | inactive |  | inactive | inactive | inactive | inactive | inactive | inactive | inactive | inactive |  | inactive | inactive | inactive | inactive | inactive | inactive | inactive |
| C[C@]12CC[C@H]3[C@@H](CCC4=CC(=O)CC[C@@H]43)[C@@H]1CC[C@@H]2O | inactive | inactive | 48.1 µM (active) | inactive | inactive | inactive | inactive | inactive | inactive | inactive |  |  | inactive |  |  |  |  |  |  |  |
| CC1=C(C(=O)Nc2ccccc2)SCCO1 | inactive | inactive | inactive | 15.6 µM (active) | inactive | 36.2 µM (active) and 44.8 µM (active) | inactive | inactive |  | inactive | inactive | inactive | inactive |  |  |  |  |  |  |  |
| CCOP(=S)(OCC)OP(=S)(OCC)OCC | inactive | inactive | inactive | inactive | inactive |  | inactive | inactive | inactive | inactive | inactive | inactive | inactive |  |  |  |  |  |  | inactive |
| CCC[CH2][Sn]([Cl])([Cl])[CH2]CCC | 1.76 µM (active) and 3.09 µM (active) | 13.9 µM (active) and 27.3 µM (active) | 310 nM (active) and 344 nM (active) |  | 981 nM (active) and 1.09 µM (active) |  | 874 nM (active) | 874 nM (active) and 864 nM (active) | inactive | 492 nM (active) and 486 nM (active) | 196 nM (active) and 96.9 nM (active) | inactive |  |  |  |  |  |  |  | 552 nM (active) and 686 nM (active) |
| C=CC(=O)OCC(CC)(COC(=O)C=C)COC(=O)C=C | 15.9 µM (active) and 21.9 µM (active) | inactive | 8.87 µM (active) and 15.4 µM (active) | 2.23 µM (active) | 15.8 µM (active) and 17.2 µM (active) | inactive | 35.3 µM (active) and 30.6 µM (active) | 28 µM (active) and 19.3 µM (active) | inactive | 8.87 µM (active) and 12.2 µM (active) | 17.7 µM (active) and 21.7 µM (active) | inactive | 11.2 µM (active) and 15.4 µM (active) |  |  |  |  |  |  |  |
| N#Cc1nn(-c2c(Cl)cc(C(F)(F)F)cc2Cl)c(N)c1S(=O)C(F)(F)F (configuration not stated) | inactive | inactive |  | inactive | 27.5 µM (active) and 29.8 µM (active) | inactive |  | inactive | inactive | inactive | 7.74 µM (active) and 21.1 µM (active) | inactive | inactive |  |  |  |  |  |  |  |
| C=C(C)C#N | inactive | inactive | inactive | inactive | inactive | inactive | inactive | inactive | inactive | inactive |  |  | inactive |  |  |  |  |  |  |  |
| CC(C)(C#N)N=NC(C)(C)C#N | inactive | inactive | inactive | inactive | inactive | inactive | inactive | inactive | inactive | inactive |  |  | inactive |  |  |  |  |  |  |  |
| CC(C)(c1ccc(OCC2CO2)cc1)c1ccc(OCC2CO2)cc1 (configuration not stated) | 49.6 µM (active) and inactive | inactive | inactive | inactive | inactive | inactive | inactive | inactive | inactive | inactive | 69.5 µM (active) and inactive | inactive | inactive |  |  |  |  |  |  |  |
| CC(C)(O)C(=O)Nc1ccc([N+](=O)[O-])c(C(F)(F)F)c1 | inactive | inactive | inactive | inactive | inactive | inactive | inactive | inactive |  | inactive | 27.9 µM (active) | inactive | inactive |  |  |  |  |  |  |  |
| CC1(C)Cc2cccc(O)c2O1 | inactive | inactive | inactive | inactive | inactive | inactive | inactive | inactive | inactive | inactive |  |  | inactive |  |  |  |  |  |  |  |
| CCCCCCCCCc1ccc(O)cc1 | 55.5 µM (active) | inactive | inactive | 19.5 µM (active) | 61.8 µM (active) | inactive | inactive | inactive |  |  |  |  | inactive |  |  |  |  |  |  |  |
